This note sets out measurements from PubChem BioAssay AID1117283 (Broad Institute, 2014).

Potency and affinity values are given separately. Calls of active or inactive are those of the source.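 The calls were made as follows: active = fluorescent signal decreased by at least 40%; inconclusive = no clear call, values can overlap the other calls; inactive = the rest, including activity opposite to the expected direction.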

This experiment is described as follows: fibronectin fibrillogenesis inhibitors in fibroblasts, dose response, AH1F cells, Alexa488-fibronectin fluorescence, cherry-pick, set 2 (AID 1117283).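 Also: AH1F fibroblasts given Alexa488-labelled fibronectin at 24 nM final.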

Turning to `COC(=O)c1c(NC(=O)CN2CCN(c3ccccc3Cl)CC2)sc(C)c1C`, the result was inactive.

Regarding `CC(C)(C)[S@@](=O)N1Cc2cc(C(=O)NCc3ccccc3F)nc(-c3cccc(-c4cncnc4)c3)c2[C@H]1CCO`, the result was inactive.

Regarding `C[C@H](CO)N1C[C@H](C)[C@H](CN(C)C)Oc2cc(C#C[C@@H](C)O)ccc2S1(=O)=O`, the compound was called inactive.

Turning to `O=C(NCCS(=O)(=O)N1CCN(c2ccc(F)cc2)CC1)c1ccc(Br)o1`, the outcome was inactive.

As to `Cc1ccc(S(=O)(=O)N2CC[C@@H]3[C@H](CO)Nc4ccc(-c5cccc(C(=O)N(C)C)c5)cc4[C@@H]32)cc1`, the compound was called inactive.

For `CO[C@H]1CN(C)C(=O)c2ccc(NC(=O)Nc3ccc(Cl)c(Cl)c3)cc2OC[C@H](C)NC[C@H]1C`, the call was inactive.

For `Cc1c(NC(=O)c2ccc3nsnc3c2)cccc1[N+](=O)[O-]`, the compound was classed as inactive.

For the compound `CCc1ccc(NC(=O)CSc2nnc(-c3ccco3)o2)cc1`, the result was inactive.

`C[C@@H]1CN([C@@H](C)CO)C(=O)c2cc(-c3ccncc3)cnc2O[C@@H]1CN(C)C(=O)Cc1cccnc1`: the call was inactive.

For `CCCCNC(=O)Nc1nc2ccc(CC)cc2s1`, the outcome was inactive.

Turning to `O=C(Nc1cc(Sc2nc3ccccc3s2)cc([N+](=O)[O-])c1)c1ccccc1F`, the call was inactive.

Regarding `O=S(=O)(c1cccc(F)c1)N1CC[C@H]2[C@H](CO)Nc3ccc(-c4cccc(F)c4)cc3[C@H]21`, the result was inactive.

For `CN1c2ccc(-c3ccccc3)cc2[C@@H]2[C@@H](CCN2C(=O)CN2CCOCC2)[C@H]1CO`, the call was inactive.

As to `O=S(=O)(c1ccccc1F)N1CC[C@@H]2[C@@H](CO)Nc3ccc(-c4cccc(F)c4)cc3[C@@H]21`, the outcome was inactive.
